High-throughput results deposited in PubChem by National Center for Advancing Translational Sciences (NCATS).
BAZ2B inh: BAZ2B (human) inhibition. Q9UIF8. AlphaScreen BAZ2B-H3K14Ac peptide displacement. Potency, µM (series often up to 114 µM), for inactives: at the highest dose activity change, negative = inhibition, usual class: inhibitors. hit rate 4.4% among 360,000. AID 504333; also: % is scaled to controls: 0 for no effect and ±100 for the full control effect; nearly all actives have a fitted effect of over 60% in size
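Multi-concentration screen (max 110 uM) measuring displacement of acetylated histone H3 peptide from BAZ2B by AlphaScreen, using 50 nM protein, 50 nM peptide and 10 ug/mL streptavidin donor plus Ni-chelate acceptor beads.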
JMJD2A Tudor: JMJD2A Tudor domain (human) inhibition. AlphaScreen JMJD2A-Tudor / H3K4me3 peptide binding. Potency, µM (series often up to 114 µM), for inactives: top-dose activity change, negative = inhibition, hits mostly inhibitors. hit rate 4.4% among 390,000. AID 504339; also: % is scaled to controls: 0 for no effect and ±100 for the full control effect; nearly all actives have a fitted effect of over 50% in size
Target sequence (O75164 whole entry, looked up, the tested form may be a part): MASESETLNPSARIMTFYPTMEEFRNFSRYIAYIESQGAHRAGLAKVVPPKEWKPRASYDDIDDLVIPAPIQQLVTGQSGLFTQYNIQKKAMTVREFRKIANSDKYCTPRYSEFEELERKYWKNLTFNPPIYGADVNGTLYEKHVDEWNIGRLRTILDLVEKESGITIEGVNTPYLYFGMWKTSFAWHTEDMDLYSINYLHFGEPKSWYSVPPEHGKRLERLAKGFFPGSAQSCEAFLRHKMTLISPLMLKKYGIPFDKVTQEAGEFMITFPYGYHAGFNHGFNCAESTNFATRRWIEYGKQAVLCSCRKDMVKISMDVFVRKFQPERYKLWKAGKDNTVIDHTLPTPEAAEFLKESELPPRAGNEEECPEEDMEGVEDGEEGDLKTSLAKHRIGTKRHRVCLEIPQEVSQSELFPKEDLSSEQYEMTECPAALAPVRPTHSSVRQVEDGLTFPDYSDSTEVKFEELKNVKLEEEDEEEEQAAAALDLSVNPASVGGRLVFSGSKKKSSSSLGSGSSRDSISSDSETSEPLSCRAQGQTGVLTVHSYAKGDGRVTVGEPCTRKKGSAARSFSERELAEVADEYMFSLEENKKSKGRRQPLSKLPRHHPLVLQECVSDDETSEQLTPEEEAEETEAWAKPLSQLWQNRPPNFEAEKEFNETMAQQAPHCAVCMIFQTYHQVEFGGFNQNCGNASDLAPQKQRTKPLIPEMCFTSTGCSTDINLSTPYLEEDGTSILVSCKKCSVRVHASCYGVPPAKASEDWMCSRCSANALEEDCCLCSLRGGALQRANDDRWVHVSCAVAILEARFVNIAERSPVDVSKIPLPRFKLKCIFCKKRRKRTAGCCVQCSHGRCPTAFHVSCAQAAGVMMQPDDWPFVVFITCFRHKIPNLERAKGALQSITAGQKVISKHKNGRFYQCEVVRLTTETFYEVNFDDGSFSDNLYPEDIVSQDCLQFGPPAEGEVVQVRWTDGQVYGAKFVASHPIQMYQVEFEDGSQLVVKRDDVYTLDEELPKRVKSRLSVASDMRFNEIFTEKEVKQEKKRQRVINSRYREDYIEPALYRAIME
G9a inh: inhibitors of human histone lysine methyltransferase G9a. AID 504332. hit rate 8.8% among 350,000. Potency, µM (highest dose often 102 µM), for inactives: at the top dose activity, negative = inhibition, usual class: inhibitors. G9a H3K9 monomethylation, AlphaScreen, 2 h. Q96KQ7; also: % is scaled to controls: 0 for no effect and ±100 for the full control effect; nearly all actives have a fitted effect of over 75% in size
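Compounds were preincubated with 20 nM G9a for 15 min, after which biotinylated H3K9 peptide (500 nM) and SAM (20 uM) started a 2 h room-temperature reaction. Monomethylated product was quantified by antibody-based AlphaScreen chemiluminescence.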
HP1b chromo inh: HP1-beta chromodomain-methylated histone interaction inhibition; AlphaScreen HP1-beta / biotin-H3K9me3 peptide binding; Potency, µM (highest dose often 114 µM), for inactives: top-dose activity change, negative = inhibition, actives largely listed as inhibitors; hit rate 0.56% among 390,000; AID 540317; also: nearly all actives have a fitted effect of over 70% in size
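AlphaScreen: HP1-beta (50 nM) preformed 30 min with biotin-H3(1-18)K9me3 peptide (50 nM) in PBS pH 7.4, 0.01% Tween-20. Compound added for 30 min at RT, then streptavidin donor/nickel chelate acceptor beads (10 ug/mL) for 30 min.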
L3MBTL1 inh: L3MBTL1 (human) inhibition; Q9Y468; AlphaScreen L3MBTL1–H3K9me1 peptide binding; Potency, µM (series often up to 57.1 µM), for inactives: at the top dose activity, negative = inhibition, actives largely listed as inhibitors; hit rate 0.66% among 230,000; AID 485360; also: % is scaled to controls: 0 for no effect and ±100 for the full control effect; nearly all actives have a fitted effect of over 60% in size
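L3MBTL1 (50 nM) pre-complexed 30 min with biotinylated H3(1-15)K9me1 peptide (75 nM), then compounds added for 30 min at room temperature; AlphaScreen streptavidin donor/nickel chelate acceptor beads (10 ug/mL final) read after 30 min dark incubation.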
* marks the source's active call; other numbers are inactive results; ! = not active in a repeat; [ ] = another dose, or the depositor's remark. In the library only some 11% were active in any assay of this set; here they are far more common. Calls follow the shape of the dose curve; as a rule, active = well fitted inhibition curve with a large enough effect; inconclusive = small, poorly fitted or top-dose-only effect; inactive = no such curve, though single readings can be large or run the other way. Potency is read from the fitted curve at half-maximal effect.

How did O=C(NCCCNC(=O)c1ccccc1F)c1ccco1 do in these assays?
BAZ2B inh: -8%; JMJD2A Tudor: -3%; G9a inh: 10%; HP1b chromo inh: 26%

Results for NS(=O)(=O)c1ccc(NC(=S)NNC(=O)c2ccc(Br)o2)cc1 ?
BAZ2B inh: -11%; JMJD2A Tudor: -8%; G9a inh: 8.9µM*; HP1b chromo inh: 22%

How did CC1(C)Oc2ccc3ccc(=O)oc3c2-c2cn[nH]c21 do in these assays?
BAZ2B inh: -32%; JMJD2A Tudor: 0%; G9a inh: inconclusive; HP1b chromo inh: 19%; L3MBTL1 inh: -2%[11.4 µM]

Results for C[C@H]1CN([C@@H](C)CO)C(=O)Cc2cc(NC(=O)C3CC3)ccc2O[C@H]1CN(C)Cc1ccc(Oc2ccccc2)cc1 ?
JMJD2A Tudor: inconclusive; HP1b chromo inh: 8%; L3MBTL1 inh: -13%

What do the screens show for `NNc1nncc2ccccc12`?
G9a inh: 7.9µM*!

What do the screens show for `O=C(NCc1ccco1)c1cc([N+](=O)[O-])ccc1N1CCOCC1`?
BAZ2B inh: 79µM*; JMJD2A Tudor: 6%; G9a inh: 10µM*; HP1b chromo inh: 35%; L3MBTL1 inh: -1%

How did Cc1cc(C)nc(NC(=S)NC(=O)c2ccccc2F)n1 do in these assays?
JMJD2A Tudor: inconclusive; HP1b chromo inh: 12%

Results for COc1cccc(C2C(C(=O)c3cc4ccccc4o3)=C(O)C(=O)N2c2cc(C)on2)c1OC (stereo unspecified) ?
BAZ2B inh: -28%; JMJD2A Tudor: inconclusive; G9a inh: 45µM*; HP1b chromo inh: 2%; L3MBTL1 inh: -4%

How did CCOC(=O)COc1ccc(C(=O)CC)cc1OC do in these assays?
BAZ2B inh: -2%; JMJD2A Tudor: 2%; G9a inh: 7%; HP1b chromo inh: 25%; L3MBTL1 inh: 6%

Results for O=c1c2ccccc2n2c(-c3ccccc3F)nnc2n1CCc1ccccc1 ?
BAZ2B inh: -33%; JMJD2A Tudor: -12%; G9a inh: -42%[59 µM]; HP1b chromo inh: -5%

How did COc1cccc(CNCC(O)COc2ccc(C(=O)c3ccccc3)cc2)c1 (stereo unspecified) do in these assays?
BAZ2B inh: 50µM*; JMJD2A Tudor: 56µM*; G9a inh: 10µM*; HP1b chromo inh: inconclusive

What do the screens show for `CCOc1cccc(C2/C(=C(/O)c3ccc4c(c3)CC(C)O4)C(=O)C(=O)N2CCCn2ccnc2)c1` (stereo unspecified)?
BAZ2B inh: inconclusive; JMJD2A Tudor: -28%; G9a inh: inconclusive; HP1b chromo inh: 53%

Results for CN(C)CCCN(C(=O)c1ccc(S(=O)(=O)N2CCCCCC2)cc1)c1nc2c(F)cc(F)cc2s1 ?
BAZ2B inh: inconclusive; JMJD2A Tudor: inconclusive; G9a inh: 45µM*; HP1b chromo inh: -12%; L3MBTL1 inh: 1%

How did COc1ccc(N2CCN(c3nc(=S)n(-c4ccccc4)c(C)c3C(C)=O)CC2)cc1 do in these assays?
BAZ2B inh: -9%; JMJD2A Tudor: -35%; G9a inh: -13%[59 µM]; HP1b chromo inh: 1%

How did O=C(O)c1ncc(Cl)c(Cl)c1Cl do in these assays?
BAZ2B inh: -15%; JMJD2A Tudor: 50µM*!; G9a inh: 50µM*; HP1b chromo inh: 22%; L3MBTL1 inh: 9%

What do the screens show for `CC(C)CC(=O)Nc1sc2c(c1C(=O)O)CCCCC2`?
BAZ2B inh: inconclusive; JMJD2A Tudor: -19%; G9a inh: 71µM*; HP1b chromo inh: 19%; L3MBTL1 inh: -17%

How did CC(C)c1ccc(NC(=O)COC(=O)c2nn(C)c(=O)c3ccccc23)cc1 do in these assays?
JMJD2A Tudor: -3%; HP1b chromo inh: 31%; L3MBTL1 inh: -2%

How did O=C1C2C(C(=O)N1CCN1CCN(Cc3ccc([N+](=O)[O-])cc3)CC1)[C@H]1C=C[C@@H]2C1 (stereo partly specified) do in these assays?
BAZ2B inh: -4%; JMJD2A Tudor: -11%; G9a inh: -4%; HP1b chromo inh: 10%; L3MBTL1 inh: 8%

How did Cc1cc2n(n1)CCC(=O)N2Cc1ccc(C(=O)Nc2cccc(C(F)(F)F)c2)cc1 do in these assays?
BAZ2B inh: -14%; JMJD2A Tudor: -8%; G9a inh: -6%[59 µM]; HP1b chromo inh: 28%

How did COC(=O)c1c(-c2ccc(Cl)cc2)noc1N1CCN(c2cccc(C)c2C)CC1 do in these assays?
BAZ2B inh: 18%; JMJD2A Tudor: 10%; G9a inh: 8%[59 µM]; HP1b chromo inh: 45%[57 µM]

What do the screens show for `O=C(c1ccc(N2CCOCC2)c([N+](=O)[O-])c1)N1CCN(c2ccccc2)CC1`?
JMJD2A Tudor: -34%; HP1b chromo inh: 0%[57 µM]

What do the screens show for `O=C(C1CCCN(c2nnc(-n3cccc3)s2)C1)N1CCN(c2ccccc2)CC1` (stereo unspecified)?
BAZ2B inh: inconclusive; JMJD2A Tudor: inconclusive; G9a inh: 50µM*; HP1b chromo inh: -3%

What do the screens show for `Cc1cc(C)n(CC(O)Cn2c3ccc(Br)cc3c3cc(Br)ccc32)c(=O)n1` (stereo unspecified)?
BAZ2B inh: -2%; JMJD2A Tudor: -35%; G9a inh: 79µM*; HP1b chromo inh: inconclusive

Results for S=c1[nH]nc(-c2cc(-c3ccco3)[nH]n2)n1-c1ccccc1 ?
BAZ2B inh: inconclusive; JMJD2A Tudor: 50µM*; G9a inh: -20%[0.501 µM]; HP1b chromo inh: -1%; L3MBTL1 inh: 1%

How did CCN(CC)CCOc1ccc(/C(=C(\Cl)c2ccccc2)c2ccccc2)cc1 do in these assays?
BAZ2B inh: inconclusive; JMJD2A Tudor: 32µM*; HP1b chromo inh: inconclusive; L3MBTL1 inh: -4%

How did Cc1ccc(-n2nc3c(=O)n(C(C)C(=O)NCCC4=CCCCC4)nc(C)c3c2C)cc1 (stereo unspecified) do in these assays?
BAZ2B inh: -25%; JMJD2A Tudor: 45µM*; G9a inh: 13%[59 µM]; HP1b chromo inh: 46%

Results for CC(C)(C)c1cc(CN2CCCC(O)C2)c(O)c(C(C)(C)C)c1 (stereo unspecified) ?
BAZ2B inh: 79µM*; JMJD2A Tudor: inconclusive; G9a inh: inconclusive; HP1b chromo inh: 9%

What do the screens show for `COc1cc([N+](=O)[O-])ccc1-c1ccc(/C=C2\C(=O)ON=C2c2ccccc2)o1`?
JMJD2A Tudor: inconclusive; HP1b chromo inh: -28%[57 µM]

How did Cc1ccccc1S(=O)(=O)N1CCN(c2nc(-c3cccs3)nc3ccccc23)CC1 do in these assays?
JMJD2A Tudor: -5%; HP1b chromo inh: 33%

What do the screens show for `O=c1c2ccccc2[nH]c(=S)n1CCCN1CCN(c2ccccc2)CC1`?
BAZ2B inh: -3%; JMJD2A Tudor: -18%; G9a inh: -22%; HP1b chromo inh: -5%[57 µM]
